# High-throughput results from PubChem BioAssay.
# VLA-4 antagonist: blocks LDV-FITC ligand binding to Mn2+-activated human VLA-4 integrin | inhibition, % at 10 µM (by protocol) | 24,000 tested, 0.2% active | Jurkat cells, LDV-FITC binding with Mn2+, flow cytometry; 100% = Mn2+-driven binding gain fully reversed;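 active = inhibition above 50%; inconclusive = compound itself fluorescent, judged against control cell fluorescence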
# Target sequence (P13612 whole entry, looked up): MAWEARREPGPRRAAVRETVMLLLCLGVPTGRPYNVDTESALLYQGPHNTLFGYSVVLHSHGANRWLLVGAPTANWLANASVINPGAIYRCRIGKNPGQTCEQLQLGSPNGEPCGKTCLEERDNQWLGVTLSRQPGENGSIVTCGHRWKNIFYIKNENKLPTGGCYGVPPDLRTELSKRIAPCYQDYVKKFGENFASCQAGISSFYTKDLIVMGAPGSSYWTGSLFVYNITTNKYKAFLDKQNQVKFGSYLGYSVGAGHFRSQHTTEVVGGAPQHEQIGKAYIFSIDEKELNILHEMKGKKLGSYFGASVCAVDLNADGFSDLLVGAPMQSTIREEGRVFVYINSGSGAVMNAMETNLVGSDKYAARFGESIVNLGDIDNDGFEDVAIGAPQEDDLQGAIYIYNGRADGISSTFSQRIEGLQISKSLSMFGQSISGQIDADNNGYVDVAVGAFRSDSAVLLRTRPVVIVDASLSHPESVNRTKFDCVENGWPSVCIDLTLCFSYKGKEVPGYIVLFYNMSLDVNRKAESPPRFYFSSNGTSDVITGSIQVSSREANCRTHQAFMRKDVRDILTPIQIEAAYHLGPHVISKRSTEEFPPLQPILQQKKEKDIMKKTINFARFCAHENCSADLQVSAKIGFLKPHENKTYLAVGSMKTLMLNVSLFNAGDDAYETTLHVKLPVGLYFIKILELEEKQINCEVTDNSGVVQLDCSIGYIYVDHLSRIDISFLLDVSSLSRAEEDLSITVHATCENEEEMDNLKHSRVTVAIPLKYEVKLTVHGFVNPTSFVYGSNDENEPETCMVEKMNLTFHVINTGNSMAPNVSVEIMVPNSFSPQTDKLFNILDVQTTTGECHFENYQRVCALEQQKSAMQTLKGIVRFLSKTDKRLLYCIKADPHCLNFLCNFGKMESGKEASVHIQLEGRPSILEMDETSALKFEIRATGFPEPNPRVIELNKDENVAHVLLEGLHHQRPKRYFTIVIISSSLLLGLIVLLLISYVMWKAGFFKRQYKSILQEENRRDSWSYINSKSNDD
# Autofluor Jurkat: autofluorescence counter-screen for VLA-4 integrin assays | 24,000 tested, 0.61% active | fluorescence ratio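 (tested at 10 µM compound in the well)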 | Jurkat cells, compound autofluorescence, flow cytometry; active compounds read high; 1 = vehicle-only cell background;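 active = fluorescence ratio above 2.44, which is 1 plus 3 SD of all ratios; inconclusive = signal too bright to measure linearly, ratio around 10 or more; inactive = fluorescence ratio below 2.44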;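 note: green fluorescence of cells measured with 488 nm excitation and 530 nm emission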
# FPR binder: human FPR ligand, with FPRL1 counter-screen. P21462. FPR-expressing cells, fluorescent ligand binding, flow cytometry. inhibition, % (no concentration beside the values). 24,000 tested, 0.74% active. AID 440
# VLA-4 agonist: allosterically activates the human VLA-4 integrin; Jurkat cells, LDV-FITC binding, flow cytometry; AID 528; 24,000 tested, under 10 active; P13612; activation, % at 10 µM (by protocol);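 active = fluorescent ligand binding to cells raised by more than 40% of the manganese-induced maximum; inconclusive = compound's own fluorescence above 85% of the ligand control signal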
# FPRL1 binder: human FPRL1 ligand, with FPR counter-screen. P25090. FPRL1-expressing cells, fluorescent ligand binding inhibition, flow cytometry. inhibition, % (test concentration not listed). 24,000 tested, 0.3% active
# A number is an active result; - = inactive; ? = inconclusive; . = no result shown. Shown are actives, neighbours in structure and some others; about 1.4% of the full set was active somewhere. Cut-off read from the data, not from the text of the source, unless noted: active = inhibition above about 30%; inconclusive = no clear call, values can overlap the other calls; inactive = below that.
SMILES,VLA-4 antagonist,Autofluor Jurkat,FPR binder,VLA-4 agonist,FPRL1 binder
CC(NC(=O)CC1Nc2ccccc2NC1=O)c1ccccc1 (stereo unspecified),-,-,-,-,-
N#Cc1c(C(F)(F)F)cc(-c2ccccc2)nc1SCc1nc(N)nc(N2CCOCC2)n1,?,8.7,?,?,47
Cc1ccc(Nc2nc(C3CC3)cs2)cc1,?,-,34,?,-
CC1CCCN(CCCNC(=O)c2coc3nc4ccccc4nc23)C1 (stereo unspecified),?,4.67,-,?,-
Cc1[nH]n2c(=O)cc(Cc3ccccc3)nc2c1C#N,-,-,-,-,-
CCOC(=O)C1=C(CSc2nc(C)cc(C)c2C#N)OC(N)=C(C#N)C1c1cccs1 (stereo unspecified),-,-,-,-,-
Cc1[nH]n2c(=O)c3c(nc2c1-c1cccc2ccccc12)CCC3,.,.,48,.,-
CCCOc1ccc(C(CC(=O)O)NC(=O)C23CC4CC(CC(C4)C2)C3)cc1 (stereo unspecified),113.0,-,.,-,.
Cc1c(C)c2cc(Cl)c(O)c(CN3CCCCC3)c2oc1=O,-,-,38,-,50
Cc1ccc(Cn2nnc3c(=O)n(CC(=O)NCc4ccc5c(c4)OCO5)cnc32)cc1,-,-,-,-,-
COc1ccc2nc(Nc3nc(C)c(C(C)=O)s3)sc2c1,63.0,-,-,-,58.8
CCOC(=O)c1c(C)oc2c1c(C=NCc1ccccn1)c(O)c1ccccc12,?,2.86,-,?,-
c1ccc2c(c1)CCN(c1nc3ccccc3n3cnnc13)C2,?,-,-,?,-
COc1ccccc1-n1c(CNC(=O)c2ccco2)nnc1SCC(=O)Nc1ccc(F)cc1,-,-,47.4,-,-
CCOC(=O)C1CCCN(c2c(N3CCc4ccccc4C3)c(=O)c2=O)C1 (stereo unspecified),?,-,-,?,-
O=C(NCCCN1CCCC1)Nc1cccc2ccccc12,-,-,-,-,-
COc1ccc(CCNC(=O)CC2Nc3ccccc3NC2=O)cc1OC (stereo unspecified),?,-,-,?,-
Cc1cc(N2C(=O)C3C4C=CC(C4)C3C2=O)ccc1Br (stereo unspecified),-,-,-,-,-
O=C1C(=O)N(CCCn2ccnc2)C(c2cccnc2)/C1=C(/O)c1ccc(Cl)cc1 (stereo unspecified),.,.,-,.,-
CCOc1cc(C(=O)NCc2nnc(SCC(=O)OC)n2C)cc(OCC)c1OCC,-,-,-,-,74.6
COc1ccc(-c2nnc3ccc(SCC(=O)N4CCN(c5ccccc5)CC4)nn23)cc1OC,-,-,-,-,-
COc1cc(NS(=O)(=O)c2ccc(Br)s2)cc(OC)c1,?,4.46,-,?,?
CCOC(=O)CSc1nnc(CNC(=O)c2cc(OCC)c(OCC)c(OCC)c2)n1C,-,-,-,-,51.3
CCC(CC)C(=O)Nc1c2cnn(-c3ccccc3)c2nc(=O)n1-c1ccccc1,53.0,-,82.6,-,-
Cc1cccc(NC(=O)C2CCN(S(=O)(=O)c3cccc4cccnc34)CC2)n1,-,-,-,-,-
SMILES,VLA-4 antagonist,Autofluor Jurkat,FPR binder,VLA-4 agonist,FPRL1 binder
CCOC(=O)Cn1nc(-c2ccc(Cl)cc2)cc1N,?,-,-,?,-
CC1(C)S[C@@H]2[C@H](NC(=O)Cc3ccccc3)C(=O)N2[C@H]1C(=O)O,-,-,48,-,-
CCOC(=O)c1cc2c(=O)n3cccc(C)c3nc2n(Cc2ccco2)c1=NC(=O)c1cccnc1,?,5.54,-,?,-
CCOc1cc2[nH]c(=O)n(CCCCC(=O)NC3CCCCCC3)c(=O)c2cc1OCC,66,-,-,-,-
O=C(Cc1cccs1)N(Cc1ccco1)C1(C(=O)NC2CCCC2)CCCCC1,-,-,-,-,-
CC1CCN(c2nc(-c3ccccc3)c(C#N)c(=O)[nH]2)CC1,-,-,34.8,-,-
O=C1N(CC(=O)N2CCc3ccccc32)CCN1Cc1ccccc1Cl,?,-,-,?,-
Cc1cccn2c(=O)c3cc(C(=O)N(C)C)n(C)c3nc12,?,3.09,-,?,-
COc1ccc(-c2cc(C(F)(F)F)nc(N3CCN(Cc4ccccc4)CC3)n2)cc1OC,-,-,-,-,74.9
O=C(NC1CCCCCCC1)c1ccc(CNc2c(N3CCOCC3)c(=O)c2=O)cc1,-,-,-,-,-
CN(C)c1ccc(C2C=C(c3ccc(Cl)cc3OC(F)F)Nc3ncnn32)cc1 (stereo unspecified),?,2.8,-,?,-
COc1ccc(N(CC(=O)Nc2ccc(C)cn2)S(=O)(=O)c2c(C)noc2C)cc1,-,-,-,-,-
CCOC(=O)CCn1nc(-c2ccc(Cl)cc2)cc1N,-,-,54,-,51
COc1ccc(N2CCN(CCCNS(=O)(=O)c3c(C)noc3/C=C/N(C)C)CC2)cc1,-,-,-,-,-
Cc1cccc(CSC2=NCCN2C(=O)c2ccco2)c1,-,-,-,-,-
c1cc2c(cc1C1CCCN1)OCCCO2 (stereo unspecified),-,-,-,-,-
O=C(NCC12CC3CC(CC(C3)C1)C2)c1cc2n(n1)C(C(F)(F)F)CC(c1ccco1)N2 (stereo unspecified),?,3.52,-,?,-
COc1ccc(Cl)cc1NC(=O)CSc1nncn1-c1cccnc1,-,-,-,-,-
CCOC(=O)Cc1c(C)nc2c(-c3ccccc3)c(C)[nH]n2c1=O,.,.,-,.,-
CCOC(=O)CSc1nnc(CNC(=O)c2cc(OC)c(OC)c(OC)c2)n1C,-,-,-,-,-
O=C(NCCN1CCOCC1)c1ccc2c(c1)ncn2C1CCCCC1,-,-,-,-,-
COc1ccc2ccccc2c1C1CC(=O)N2CN(C3CCCCC3)CSC2=C1C#N (stereo unspecified),?,-,64,?,-
CC(C)(C)C(=O)CNS(=O)(=O)c1ccc(S(=O)(=O)NC2CCCC2)cc1,-,-,-,-,-
O=c1c2c(nc3c(-c4ccc(Cl)cc4)c[nH]n13)CCCC2,.,.,71,.,-
COc1ccccc1-c1nnc(Nc2nc3c(OC)cccc3s2)o1,-,-,-,-,-
CN1CCc2c(sc3c2C(=O)NC(c2cccc(OC(=O)c4cccs4)c2)N3)C1 (stereo unspecified),?,3.2,-,?,-
COc1cccc(CNC(=O)C2CCCN(S(C)(=O)=O)C2)c1 (stereo unspecified),-,-,-,-,-
COCCCN1C(=O)C(O)=C(C(=O)c2ccco2)C1c1cccc(Br)c1 (stereo unspecified),.,.,70,.,-
CCN1C=C(Cc2cccs2)C2=C(C1)C(c1cccs1)C(C#N)=C(N)O2 (stereo unspecified),?,3.1,-,?,-
